Measured values as given in PubChem BioAssay AID1321 (The Scripps Research Institute Molecular Screening Center, 2008).
Screen size: about 220,000 compounds; about 2,600 (1.2%) were called active. This is one part of a sample in which actives are shown more often than they occur.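 How the source made its calls: active means activation above the mean of all tested compounds plus 3 SD, set per screening run (cut at about 8.8% in these data); inactive means the rest.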

target: Wee1-like protein kinase (Homo sapiens) (UniProt P30291); assay: compounds stabilizing Wee1-luciferase fusion – cell-based, HeLa, Wee1K328M-luciferase, luminescence, primary screen (AID 1321); conditions: HeLa Luc-Wee1K328M stability, at 5 µM, hits give high values, 100% = proteasome inhibitor MG132 effect;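 further: cells exposed to compound for 20 h before luminescence read; 0% = DMSO alone and 100% = MG132 at 30 µM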

| Structure (SMILES) | reporter increase |
| --- | --- |
| Cc1ccc(NC(=S)NC(=O)/C=C/c2ccc(Cl)cc2)cc1 | 2.86% (inactive) |
| FC(F)(F)c1cccc(-c2nc(COc3ccc(Cl)cc3Cl)no2)c1 | 1.86% (inactive) |
| O=C(/C=C/Sc1ncn[nH]1)c1ccc(Cl)cc1 | 9.14% (active) |
| CSc1nc2sc3c(c2c(=O)[nH]1)CCc1ccccc1-3 | -0.01% (inactive) |
| Cc1ccc(S(=O)(=O)NC(=O)Nc2nc(-c3ccc(F)c(F)c3)cs2)cc1 | 7.86% (inactive) |
| CCOc1ccc(N2CC(C(=O)N/N=C/c3sccc3C)CC2=O)cc1 (stereo not drawn) | -2.91% (inactive) |
| O=C(CN1CCSCC1)N/N=C/c1ccc(Cl)cc1 | 2.89% (inactive) |
| O=C(Nc1cc(C(F)(F)F)ccc1Cl)C(=O)N1CCCCC1 | 0.04% (inactive) |
| CN(C)S(=O)(=O)c1cccc(NC(=S)NCc2ccc3c(c2)OCO3)c1 | 3.85% (inactive) |
| COc1ccc(CCNC(=O)C(=O)Nc2ccc3nc4n(c(=O)c3c2)CCCCC4)cc1OC | 1.04% (inactive) |
| CC(=O)Nc1ccc(S(=O)(=O)NC(C)C(=O)OCC(=O)NC2CCCC2)cc1 (stereo not drawn) | 11.2% (active) |
| CCOC(=O)c1c(NC(=O)c2cccs2)sc(C)c1C | -0.63% (inactive) |
| COc1ccc(-c2ccc(OC(=O)NC3CCS(=O)(=O)C3)cc2)cc1 (stereo not drawn) | 9.29% (active) |
| COc1ccccc1N1CCN(CCCCOc2ccc(F)cc2)CC1 | 1.24% (inactive) |
| COc1ccc([N+](=O)[O-])cc1N(CC(O)CN(CC(C)C)CC(C)C)S(=O)(=O)c1ccc(C)cc1 (stereo not drawn) | -0.64% (inactive) |
| COc1ccccc1NC(=O)C1=C(C)NC(=O)NC1c1ccc(C)s1 (stereo not drawn) | 9.03% (active) |
| Cc1cc(C)c2c(-n3cccc3)c(NC(=O)OCc3ccccc3)sc2n1 | -2.38% (inactive) |
| COc1ccc2nc(Nc3nc4ccc(NC(C)=O)cc4s3)sc2c1 | 10.4% (active) |
| CC(=O)Nc1ccc(S(=O)(=O)Nc2nc(-c3ccc(C(C)(C)C)cc3)cs2)cc1 | 3.64% (inactive) |
| Cc1ccc(C(=O)N/N=C\c2cc(Br)c(Br)o2)cn1 | 1.9% (inactive) |
| O=[N+]([O-])c1ccc(N2CCSCC2)cc1O | 1.05% (inactive) |
| CC(=O)Cn1ncc(N2CCOCC2)c(Br)c1=O | 1.92% (inactive) |
| CCN(CC)c1ccc(NC(=O)c2ccc(Cl)nc2)cc1 | 10.4% (active) |
| O=C(NCc1cccs1)C1CCN(S(=O)(=O)c2ccc(Cl)cc2)CC1 | 0.23% (inactive) |
| CCC(C)(C)NC(=O)C(c1ccccn1)N(C(=O)c1csnn1)c1ccccc1 (stereo not drawn) | 1.04% (inactive) |
| COc1ccc(C(=O)NCC(=O)N/N=C/c2ccc([N+](=O)[O-])o2)cc1OC | -1.47% (inactive) |
| COc1cc(NC(=O)COc2ccccc2Cl)ccc1NC(=O)C(C)C | 9.65% (active) |
| Cc1cc(=O)[nH]c(SCC(=O)N2c3ccccc3CC2C)n1 (stereo not drawn) | -2.08% (inactive) |
